Results reported in PubChem BioAssay (NCATS).
Where “and” joins values, the source holds several entries; their conditions need not be identical. Equal entries are not always repeated. Inconclusive results are not listed. Where a call stands in place of a potency, no number is given. Calls of active or inactive are those of the source. Unless noted, calls come from the whole dose curve.

Key:
[1] = qHTS for Inhibitors of the Functional Ribonucleoprotein Complex (vRNP) of Lymphocytic Choriomeningitis Arenaviruses (LCMV): Viability assay - alamar blue signal for LCMV Primary Screen (AID 1347085; calls by dose curve; tested in HEK293 reporter line; note: nearly all actives have a fitted effect of over 80% in size; note: potency is the fitted concentration of half-maximal effect)
[2] = target: Nucleoprotein (Lymphocytic choriomeningitis virus (strain Armstrong)) (UniProt P09992); assay: qHTS for Inhibitors of the Functional Ribonucleoprotein Complex (vRNP) of Lymphocytic Choriomeningitis Arenaviruses (LCMV): LCMV Primary Screen - GLuc reporter signal (AID 1347086); note: nearly all actives have a fitted effect of over 70% in size; note: potency is the fitted concentration of half-maximal effect
Chain of Nucleoprotein (Lymphocytic choriomeningitis virus (strain Armstrong)) (P09992 whole entry, looked up): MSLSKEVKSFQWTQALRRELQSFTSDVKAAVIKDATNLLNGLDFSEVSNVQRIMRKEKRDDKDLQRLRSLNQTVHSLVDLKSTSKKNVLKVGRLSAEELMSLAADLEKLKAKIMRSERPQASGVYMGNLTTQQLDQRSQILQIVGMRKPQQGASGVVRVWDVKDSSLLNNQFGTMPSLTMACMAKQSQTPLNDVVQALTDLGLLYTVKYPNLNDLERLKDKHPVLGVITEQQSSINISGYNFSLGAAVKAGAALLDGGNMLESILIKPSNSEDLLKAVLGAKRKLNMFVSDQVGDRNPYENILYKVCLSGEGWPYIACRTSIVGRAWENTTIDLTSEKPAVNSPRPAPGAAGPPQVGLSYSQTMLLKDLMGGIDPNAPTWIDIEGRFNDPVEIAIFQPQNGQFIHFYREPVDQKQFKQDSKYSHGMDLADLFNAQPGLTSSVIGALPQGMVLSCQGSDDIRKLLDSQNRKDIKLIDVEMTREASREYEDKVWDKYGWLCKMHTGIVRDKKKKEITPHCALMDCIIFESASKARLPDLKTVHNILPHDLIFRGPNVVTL

[3] = Cytotoxicity counterscreen for inhibitors of SARS-CoV-2 cell entry (AID 1645845); note: nearly all actives have a fitted effect of over 50% in size; note: potency is the fitted concentration of half-maximal effect
In short: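 Expi293F/hACE2 cells seeded overnight; cpd pin-transferred in DMSO, 1 h preincubation, + media, 48 h 37 C 5% CO2; ATPLite 1step luminescence; normalized to cells and no cells.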

[4] = Primary qHTS to identify inhibitors of SARS-CoV-2 cell entry (AID 1645846); details: activity change, negative = inhibition: at 57.1 µM (top of the series) unless noted; note: nearly all actives have a fitted effect of over 45% in size
In short: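 Using luciferase-reporting pseudoviruses carrying Wuhan-Hu-1 spike, the screen tracks entry into stably ACE2-expressing cells over 48 hr. Activity is expressed relative to spike particles versus particles lacking any fusion protein.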

[5] = Inducers of the Endoplasmic Reticulum Stress Response (ERSR) in human glioma: Validation (AID 504836; active = well fitted curve in the direction sought with a large enough effect; an effect the other way counts as inactive or inconclusive)
In short: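 Stably transfected U87-MG human glioma cells carrying a GRP78-based luminescent sensor were seeded at 1000 cells/well, pin-dosed with compounds and incubated 16 h. Luciferase reagent was then added, and end-point luminescence was read after 10 min at room temperature.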

[6] = target: Metallo-beta-lactamase type 2 (Klebsiella pneumoniae) (UniProt C7C422); assay: qHTS to identify inhibitors of the New Delhi Metallo-beta-lactamase (NDM): assay validation screen against the NCATS LOPAC Collection (AID 1794843; active = well fitted curve in the direction sought with a large enough effect; an effect the other way counts as inactive or inconclusive;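 note: nitrocefin turnover by NDM-1 measured as 485 nm absorbance at plateau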)
Chain of Metallo-beta-lactamase type 2 (Klebsiella pneumoniae) (C7C422 whole entry, looked up): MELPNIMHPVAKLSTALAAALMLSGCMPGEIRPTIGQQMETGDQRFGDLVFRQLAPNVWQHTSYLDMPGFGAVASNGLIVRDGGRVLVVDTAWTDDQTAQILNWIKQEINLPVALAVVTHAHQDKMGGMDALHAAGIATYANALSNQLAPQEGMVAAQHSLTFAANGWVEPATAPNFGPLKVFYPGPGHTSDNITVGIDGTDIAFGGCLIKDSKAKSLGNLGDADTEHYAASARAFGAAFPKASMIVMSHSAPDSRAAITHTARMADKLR
In short: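 Enzyme 2 nM final, 50 mM HEPES pH 7.0, 1 uM ZnSO4, 0.01% Tween20; cpds in DMSO, preincub w/ enzyme; + nitrocefin (50 uM stock); A485 at plateau; no-enzyme column as blank.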

[7] = system: Zika virus NS2B-NS3 protease; assay: Primary screen GU AMC qHTS for Zika virus inhibitors (AID 1347154; active = well fitted curve in the direction sought with a large enough effect; an effect the other way counts as inactive or inconclusive; note: nearly all actives have a fitted effect of over 70% in size)
In short: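 Unlinked Zika NS2B hydrophilic domain/NS3 protease domain noncovalent complex (25 nM final) in 10 mM Tris-HCl pH 8.0, 0.01% Tween 20, with AMC peptide substrate. Fluorescence (ex 340, em 450 nm) change over 15 min, room temperature; percent inhibition fitted to 4-parameter Hill equation.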

[8] = target: Estrogen receptor (Homo sapiens) (UniProt P03372); assay: qHTS assay for small molecule antagonists of estrogen receptor alpha signaling (AID 588513; active = well fitted curve in the direction sought with a large enough effect in the signal ratio, with a control signal flat, not every such curve was filed as active; the % refers to the signal ratio)
Chain of Estrogen receptor (Homo sapiens) (P03372 whole entry, looked up): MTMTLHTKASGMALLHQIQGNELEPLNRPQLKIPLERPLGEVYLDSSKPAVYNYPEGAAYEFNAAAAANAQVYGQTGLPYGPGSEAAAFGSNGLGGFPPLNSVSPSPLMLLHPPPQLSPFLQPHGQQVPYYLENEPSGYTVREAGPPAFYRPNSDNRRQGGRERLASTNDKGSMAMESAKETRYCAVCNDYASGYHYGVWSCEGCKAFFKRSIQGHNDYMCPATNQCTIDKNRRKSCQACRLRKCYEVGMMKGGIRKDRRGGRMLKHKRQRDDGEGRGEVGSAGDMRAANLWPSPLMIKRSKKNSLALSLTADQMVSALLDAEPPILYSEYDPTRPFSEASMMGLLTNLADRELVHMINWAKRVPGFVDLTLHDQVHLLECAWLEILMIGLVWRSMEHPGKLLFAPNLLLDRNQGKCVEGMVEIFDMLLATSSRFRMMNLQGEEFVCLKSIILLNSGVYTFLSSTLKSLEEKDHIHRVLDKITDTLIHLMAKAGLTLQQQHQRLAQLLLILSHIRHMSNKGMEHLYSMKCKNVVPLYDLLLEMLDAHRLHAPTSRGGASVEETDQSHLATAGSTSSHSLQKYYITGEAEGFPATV
In short: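 Antagonist-mode qHTS in ER-alpha-UAS-bla HEK 293 cells: compound titration, 0.5nM estradiol for 18 h, CCF4 fluorescence, Hill-derived IC50.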

[9] = target: Estrogen receptor (Homo sapiens) (UniProt P03372); assay: qHTS assay for small molecule agonists of estrogen receptor alpha signaling (AID 588514); note: nearly all actives have a fitted effect of over 70% in size
In short: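 Reporter-gene assay. […] controls beta-lactamase in HEK 293 GripTite cells; after 18 hrs with compound, CCF4 substrate is added for 2 hrs and fluorescence is read.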

[10] = target: Peroxisome proliferator-activated receptor gamma (Homo sapiens) (UniProt P37231); assay: qHTS assay for small molecule agonists of peroxisome proliferator-activated receptor gamma signaling (AID 588536; active = well fitted curve in the direction sought with a large enough effect in the signal ratio, with a control signal flat, not every such curve was filed as active; the % refers to the signal ratio)
Chain of Peroxisome proliferator-activated receptor gamma (Homo sapiens) (P37231 whole entry, looked up): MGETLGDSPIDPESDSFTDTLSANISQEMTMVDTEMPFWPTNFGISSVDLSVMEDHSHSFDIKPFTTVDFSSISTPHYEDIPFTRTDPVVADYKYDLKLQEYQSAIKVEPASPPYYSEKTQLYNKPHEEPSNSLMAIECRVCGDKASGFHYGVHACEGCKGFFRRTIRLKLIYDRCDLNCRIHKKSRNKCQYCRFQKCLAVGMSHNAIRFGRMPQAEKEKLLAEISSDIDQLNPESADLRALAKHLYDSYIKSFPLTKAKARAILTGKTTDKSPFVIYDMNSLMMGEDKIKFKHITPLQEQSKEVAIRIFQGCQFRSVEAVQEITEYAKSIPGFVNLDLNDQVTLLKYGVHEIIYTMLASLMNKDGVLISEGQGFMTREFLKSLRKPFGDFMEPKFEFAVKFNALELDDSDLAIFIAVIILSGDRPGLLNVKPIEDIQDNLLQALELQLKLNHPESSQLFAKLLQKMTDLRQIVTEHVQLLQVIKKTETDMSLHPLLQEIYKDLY
In short: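 Test agents, titrated, stimulated HEK293 UAS-bla cells overnight (16 h, 37 C). Substrate CCF4 was then added for two hours at room temperature before fluorescence reading.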

[11] = target: Peroxisome proliferator-activated receptor gamma (Homo sapiens) (UniProt P37231); assay: qHTS assay for small molecule antagonists of peroxisome proliferator-activated receptor gamma signaling (AID 588537; active = well fitted inhibition curve with a large enough effect in the signal ratio, with a control signal flat, not every such curve was filed as active; the % refers to the signal ratio;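 note: reporter cells co-stimulated with 50 nM rosiglitazone agonist during compound treatment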)
In short: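 PPAR-gamma-UAS-bla HEK293 cells (3000/well, 1% charcoal/dextran-stripped FBS) were preincubated 6-6.5 h at 37 C, given titrated compounds, then stimulated with 50 nM rosiglitazone for 16 h. Beta-lactamase activity was read with CCF4 dye; IC50 came from Hill fits.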

[12] = target: Vitamin D3 receptor (Homo sapiens) (UniProt P11473); assay: qHTS assay for small molecule antagonists of vitamin D receptor signaling (AID 588541);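 note: receptor activated by calcitriol during compound treatment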
Chain of Vitamin D3 receptor (Homo sapiens) (P11473 whole entry, looked up): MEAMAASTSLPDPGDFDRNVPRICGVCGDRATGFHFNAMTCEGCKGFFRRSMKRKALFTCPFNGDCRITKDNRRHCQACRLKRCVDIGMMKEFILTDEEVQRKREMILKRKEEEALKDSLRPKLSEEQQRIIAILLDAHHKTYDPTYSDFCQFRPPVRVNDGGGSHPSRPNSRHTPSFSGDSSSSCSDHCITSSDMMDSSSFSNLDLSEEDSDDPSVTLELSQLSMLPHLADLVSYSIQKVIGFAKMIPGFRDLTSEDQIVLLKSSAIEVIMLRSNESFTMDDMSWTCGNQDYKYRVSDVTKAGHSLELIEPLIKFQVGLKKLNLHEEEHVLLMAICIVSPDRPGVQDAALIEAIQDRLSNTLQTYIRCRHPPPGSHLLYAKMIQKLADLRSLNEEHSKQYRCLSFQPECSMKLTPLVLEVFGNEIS
In short: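 VDR-UAS-bla HEK293T cells (2000/well, 2% charcoal-stripped FBS) were treated with titrated compounds plus 1-alpha,25-dihydroxyvitamin D3 (50 nM or 3 nM final) for 16 h at 37 C. CCF4 beta-lactamase fluorescence was read; Hill fits gave IC50.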

[13] = target: Vitamin D3 receptor (Homo sapiens) (UniProt P11473); assay: qHTS assay for small molecule agonists of vitamin D receptor signaling (AID 588543)
In short: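 Measured: β-lactamase reporter activity (CCF4, 405 nm excitation, 460/530 nm emission) in HEK293T VDR-UAS-bla cells after 16 h compound exposure at 37 °C. Normalization against 50 nM 1α,25-dihydroxyvitamin D3 and DMSO; Hill-fit EC50.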

[14] = qHTS assay for small molecule agonists of retinoid X receptor alpha signaling (AID 588544); details: HEK293T RXRa-UAS-bla, beta-lactamase reporter, 18 h; 530 nm emission
[15] = target: Retinoic acid receptor RXR-alpha (Homo sapiens) (UniProt P19793); assay: as above
Chain of Retinoic acid receptor RXR-alpha (Homo sapiens) (P19793 whole entry, looked up): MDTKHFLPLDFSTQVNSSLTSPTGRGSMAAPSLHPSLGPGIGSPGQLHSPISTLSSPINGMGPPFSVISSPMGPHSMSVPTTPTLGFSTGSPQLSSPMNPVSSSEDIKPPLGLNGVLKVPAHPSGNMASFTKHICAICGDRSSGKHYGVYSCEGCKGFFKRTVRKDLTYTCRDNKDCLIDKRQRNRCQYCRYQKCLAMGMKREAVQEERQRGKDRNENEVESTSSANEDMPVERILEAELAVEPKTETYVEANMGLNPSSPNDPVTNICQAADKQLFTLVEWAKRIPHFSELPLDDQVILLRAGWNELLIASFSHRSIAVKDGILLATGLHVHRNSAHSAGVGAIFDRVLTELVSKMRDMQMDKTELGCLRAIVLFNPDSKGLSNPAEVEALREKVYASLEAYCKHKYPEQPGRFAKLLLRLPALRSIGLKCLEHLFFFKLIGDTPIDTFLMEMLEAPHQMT

[16] = target: Thyroid hormone receptor beta (Homo sapiens) (UniProt P10828); assay: qHTS assay for small molecule agonists of thyroid hormone receptor beta signaling (AID 588545)
Chain of Thyroid hormone receptor beta (Homo sapiens) (P10828 whole entry, looked up): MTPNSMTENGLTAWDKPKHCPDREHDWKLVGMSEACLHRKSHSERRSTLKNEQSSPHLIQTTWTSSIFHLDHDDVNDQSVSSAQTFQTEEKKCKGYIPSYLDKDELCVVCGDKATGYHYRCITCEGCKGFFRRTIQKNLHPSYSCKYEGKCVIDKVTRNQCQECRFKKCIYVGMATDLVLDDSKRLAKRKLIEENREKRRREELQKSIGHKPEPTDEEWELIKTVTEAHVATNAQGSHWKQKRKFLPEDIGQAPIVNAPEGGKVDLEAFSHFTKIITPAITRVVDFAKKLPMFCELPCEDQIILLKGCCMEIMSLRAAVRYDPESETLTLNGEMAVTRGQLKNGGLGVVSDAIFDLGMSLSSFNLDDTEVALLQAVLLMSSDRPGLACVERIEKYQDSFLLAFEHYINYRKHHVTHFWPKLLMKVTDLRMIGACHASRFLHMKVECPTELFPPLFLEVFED
In short: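 TR-UAS-bla-GripTite HEK 293 cells in medium with 2% charcoal/dextran FBS, 0.1 mM NEAA and 1 mM sodium pyruvate were treated with titrated compounds for 18 hrs at 37 C. Beta-lactamase reporter was read with CCF4 dye (ex 405, em 460/530 nm); EC50 from Hill fits.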

[17] = qHTS assay for small molecule antagonists of retinoid X receptor alpha signaling (AID 588546; active = well fitted inhibition curve with a large enough effect in the signal ratio, with a control signal flat, not every such curve was filed as active; the % refers to the signal ratio;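 note: cells stimulated with 9-cis-retinoic acid as agonist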); details: HEK293T RXRa-UAS-bla, beta-lactamase ratio, antagonist mode; measured here: W530 green channel, cytotoxicity proxy
In short: (§1)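 Beta-lactamase reporter inhibition, read as CCF4 fluorescence ratio (ex 405, em 460/530 nm) after 2 h at RT. HEK293T UAS-bla cells, 2500/well, were stimulated with 9-cis-RA at 500 or 100 nM final alongside test compound for 18 h at 37 C.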

[18] = target: Retinoic acid receptor RXR-alpha (Homo sapiens) (UniProt P19793); assay: as above; details: HEK293T RXRa-UAS-bla, beta-lactamase ratio, antagonist mode
In short: as §1

[19] = qHTS assay for small molecule agonists of the antioxidant response element (ARE) signaling pathway (AID 651741; active = well fitted activation curve with a large enough effect in the signal ratio; the % refers to the signal ratio)
In short: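 ARE-bla HepG2 cells (beta-lactamase reporter under ARE control) were plated at 2,000 cells/well, preincubated 5 h at 37 C/5% CO2, then treated with DMSO-dissolved compounds for 16 h at 37 C; LiveBLAzer B/G FRET substrate added, fluorescence read after 2 h at room temperature.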

[20] = qHTS assay for small molecule activators of the p53 signaling pathway (AID 651743; active = well fitted activation curve with a large enough effect in the signal ratio, not every such curve was filed as active; the % refers to the signal ratio); details: HCT-116 p53RE-bla, beta-lactamase FRET ratio, 16 h; activation: stronger effect = higher value
In short: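 p53RE-bla HCT-116 cells with a stably integrated beta-lactamase reporter under p53 response elements were plated, rested 5 hours at 37 C/5% CO2, then exposed to compounds in DMSO for 16 hours at 37 C. LiveBLAzer B/G FRET substrate was read after 2 hours at room temperature.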

[21] = qHTS assay for small molecule activators of the nuclear factor-kappa B (NF-kB) signaling pathway (AID 651749; active = well fitted activation curve with a large enough effect in the signal ratio; the % refers to the signal ratio); details: NF-kB-bla ME-180 cells, beta-lactamase FRET ratio, 16 h; activation: stronger effect = higher value
In short: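 ME-180 cells stably carrying a beta-lactamase reporter under an NF-kB response element were exposed to compound or DMSO vehicle for 16 hr at 37C, 5% CO2. Pathway activation was read by FRET, since reporter expression disrupts FRET.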

[22] = qHTS assay for environmental chemicals that activate the Aryl hydrocarbon Receptor (AhR) signaling pathway (AID 651777; active = well fitted curve in the direction sought with a large enough effect; an effect the other way counts as inactive or inconclusive; note: nearly all actives have a fitted effect of over 15% in size); details: 1A2-DRE human hepatoma cells, luciferase, 24 h; activation: stronger effect = higher value
In short: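 Measured luciferase activity, read 30 min after One-Glo addition at room temperature, from human hepatoma cells bearing a dioxin response element–CYP1A2 promoter reporter and exposed to compound for 24 hr at 37 C.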

[23] = target: Peroxisome proliferator-activated receptor alpha (Homo sapiens) (UniProt Q07869); assay: qHTS assay for small molecule agonists of the peroxisome proliferator-activated receptor alpha (PPARalpha) signaling pathway (AID 651778; active = well fitted curve in the direction sought with a large enough effect; an effect the other way counts as inactive or inconclusive); details: PathHunter PPARalpha complementation, chemiluminescence, 6 h; stronger effect = higher value
Chain of Peroxisome proliferator-activated receptor alpha (Homo sapiens) (Q07869 whole entry, looked up): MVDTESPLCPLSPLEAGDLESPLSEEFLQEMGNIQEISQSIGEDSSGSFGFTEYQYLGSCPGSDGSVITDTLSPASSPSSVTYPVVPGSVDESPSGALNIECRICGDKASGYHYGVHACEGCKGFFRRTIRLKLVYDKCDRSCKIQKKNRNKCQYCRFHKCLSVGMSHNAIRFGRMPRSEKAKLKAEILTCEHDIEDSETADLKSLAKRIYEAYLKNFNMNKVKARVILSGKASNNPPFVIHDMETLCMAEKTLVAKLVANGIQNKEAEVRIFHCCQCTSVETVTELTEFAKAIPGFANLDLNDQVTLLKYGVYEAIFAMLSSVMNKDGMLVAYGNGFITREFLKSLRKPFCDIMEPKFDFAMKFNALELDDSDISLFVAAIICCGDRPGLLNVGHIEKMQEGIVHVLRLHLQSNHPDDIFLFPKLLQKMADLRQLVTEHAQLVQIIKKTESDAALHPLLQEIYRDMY
In short: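 Cells plated at 2,000/well and held overnight at 37 C, 5% CO2, then compound added by pin tool for 6 hr; after PathHunter detection reagent and 60 min at room temperature, chemiluminescence from enzyme complementation was read.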

[24] = qHTS assay for small molecule agonists of the antioxidant response element (ARE) signaling pathway measured by Nrf2-dependant transcriptional activity - cell viability counter screen (AID 720653; active = well fitted curve in the direction sought with a large enough effect in the repeat runs; an effect the other way counts as inactive or inconclusive); details: ARE-bla HepG2 viability, CellTiter-Glo ATP luminescence, 16 h; max response: stronger effect = lower value
In short: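 ARE-bla HepG2 cells (2,000/well) rested 5 hrs at 37C/5% CO2, then exposed to compounds in DMSO for 16 hrs. Viability was read in the same wells as intracellular ATP by luminescence, 30 min at room temperature after reagent addition.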

[25] = qHTS assay for cell viability of HEK293 cells (AID 743288; active = well fitted curve in the direction sought with a large enough effect; an effect the other way counts as inactive or inconclusive; note: nearly all actives have a fitted effect of over 50% in size); details: ATP luminescence (CellTiter-Glo), 18 h; max response: stronger effect = lower value
In short: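 Luminescent ATP quantitation served as the viability read-out. Cells (parental HEK293, 2,000/well) received compounds after at least 5 h at 37 C and were exposed for 18 h before a 30 min room-temperature reagent step.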

[26] = qHTS assay for cell viability of the p53RE-bla HCT-116 cell line (AID 743292; active = well fitted curve in the direction sought with a large enough effect; an effect the other way counts as inactive or inconclusive; note: nearly all actives have a fitted effect of over 55% in size)
In short: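 Intracellular ATP of p53RE-bla HCT-116 cells measured by luciferase luminescence following 16 h compound incubation at 37 C; DMSO-only wells served as vehicle controls.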

Furin (Homo sapiens) = Furin (Homo sapiens) (UniProt P09958); assay: Furin counterscreen qHTS for Zika virus inhibitors (AID 1347149; active = well fitted curve in the direction sought with a large enough effect; an effect the other way counts as inactive or inconclusive;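 note: purified recombinant full-length human furin enzyme at 5 nM; fluorescence gain from furin cutting a BOC-RVRR-AMC peptide substrate over 15 min; top concentration of the series differs between compounds; nearly all actives have a fitted effect of over 70% in size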)
Chain of Furin (Homo sapiens) (P09958 whole entry, looked up): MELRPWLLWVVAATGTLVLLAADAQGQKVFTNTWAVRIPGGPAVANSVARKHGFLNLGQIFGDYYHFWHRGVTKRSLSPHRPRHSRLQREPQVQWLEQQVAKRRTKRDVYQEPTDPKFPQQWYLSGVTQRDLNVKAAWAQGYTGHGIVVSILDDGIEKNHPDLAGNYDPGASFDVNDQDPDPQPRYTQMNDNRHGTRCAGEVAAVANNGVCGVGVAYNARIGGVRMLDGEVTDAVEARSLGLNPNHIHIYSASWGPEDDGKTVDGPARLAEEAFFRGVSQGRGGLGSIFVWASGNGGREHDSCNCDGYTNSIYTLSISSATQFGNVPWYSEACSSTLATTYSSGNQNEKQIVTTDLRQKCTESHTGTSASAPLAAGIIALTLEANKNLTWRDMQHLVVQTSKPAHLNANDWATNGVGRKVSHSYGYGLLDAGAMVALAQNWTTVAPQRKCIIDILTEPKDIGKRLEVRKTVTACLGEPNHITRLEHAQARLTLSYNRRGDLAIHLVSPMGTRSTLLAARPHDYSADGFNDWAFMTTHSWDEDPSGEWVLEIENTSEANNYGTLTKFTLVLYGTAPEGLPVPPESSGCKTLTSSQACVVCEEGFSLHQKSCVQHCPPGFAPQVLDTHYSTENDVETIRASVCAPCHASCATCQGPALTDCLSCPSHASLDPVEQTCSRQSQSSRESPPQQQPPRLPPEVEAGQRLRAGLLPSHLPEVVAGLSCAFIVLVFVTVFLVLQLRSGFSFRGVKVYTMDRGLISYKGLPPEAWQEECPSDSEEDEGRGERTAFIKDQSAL
In short: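 Fluorogenic cleavage of BOC-RVRR-AMC (2 microM final, Km ~15 µM) was monitored (ex 340, em 450 nm) at 37C after 15 min RT preincubation of 5 nM furin with compounds in HEPES pH 7.0 buffer with CaCl2 and Triton X-100. Percent inhibition was fitted to a 4-parameter Hill curve.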

[27] = Vero cells viability qHTS for Zika virus inhibitors (AID 1347167; active = well fitted curve in the direction sought with a large enough effect; an effect the other way counts as inactive or inconclusive)
In short: (§2)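 Counter-screen for cytotoxicity of hits from NS2B-NS3 protease qHTS. Overnight-attached cells (2.5 x 10^5 cells/mL, DMEM/4% FBS) were dosed in titration, incubated 24 to 48 hours, then assayed by CellTiter Glo.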

[28] = HepG2 cells viability qHTS for Zika virus inhibitors (AID 1347168; active = well fitted curve in the direction sought with a large enough effect; an effect the other way counts as inactive or inconclusive)
In short: as §2

[29] = Tertiary RLuc qRT-PCR qHTS assay for Zika virus inhibitors (AID 1347169; active = well fitted curve in the direction sought with a large enough effect; an effect the other way counts as inactive or inconclusive; note: top concentration of the series differs between compounds; nearly all actives have a fitted effect of over 55% in size)
In short: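 Inhibition of ZIKV-RLuc replication in Vero cells, read as Renilla luminescence 1-1.5 hrs after live-cell substrate addition, following 48-72 hrs infection at MOI 1-2 in presence of compound.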

[30] = target: Nuclear receptor subfamily 1 group I member 2 (Rattus norvegicus) (UniProt Q9R1A7); assay: qHTS assay for small molecule activators of the rat pregnane X receptor (rPXR) signaling pathway (AID 651751; call rule not given here); details: rPXR reporter cells, luciferase (One-Glo), 24 h
Chain of Nuclear receptor subfamily 1 group I member 2 (Rattus norvegicus) (Q9R1A7 whole entry, looked up): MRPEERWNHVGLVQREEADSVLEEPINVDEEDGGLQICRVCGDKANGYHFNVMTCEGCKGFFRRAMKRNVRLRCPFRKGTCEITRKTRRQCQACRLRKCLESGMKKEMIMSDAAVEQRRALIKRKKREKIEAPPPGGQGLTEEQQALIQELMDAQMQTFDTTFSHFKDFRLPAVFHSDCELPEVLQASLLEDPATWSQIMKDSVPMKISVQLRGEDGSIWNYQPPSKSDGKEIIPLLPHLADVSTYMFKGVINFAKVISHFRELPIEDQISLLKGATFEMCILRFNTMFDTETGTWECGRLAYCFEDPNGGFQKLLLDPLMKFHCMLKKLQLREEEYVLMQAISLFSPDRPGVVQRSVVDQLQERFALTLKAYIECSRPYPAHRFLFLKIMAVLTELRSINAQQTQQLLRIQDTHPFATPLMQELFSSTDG

What does the source list for NS(=O)(=O)c1ccc(NC2=CC(=O)c3ccccc3C2=O)cc1?
Potency [1]: 38.5 µM (active); Potency [2]: 12.2 µM (active); Potency [3]: inactive; Potency [4]: inactive

Which outcome [5] does the source give for CC(=O)/C=C1\C(=O)N(C)c2ccccc21 here?
The outcome was “inactive”.

And the Potency [1]?
Its Potency is “inactive”.

With CCCCCCCCc1ccc(CCC(N)(CO)CO)cc1 as the compound, how does the Potency [1] read?
Its Potency is “inactive”.

And the Potency [2]?
The Potency was “inactive”.

And the Potency [3]?
The Potency was 7.08 µM (active) and 25.1 µM (active).

Which results are given for N#Cc1cc([N+](=O)[O-])c2sc(C(N)=O)[n+]([O-])c2c1?
outcome [5]: inactive; Potency [1]: inactive; Potency [2]: inactive

What does the source list for NC(=O)c1nnn(Cc2cc(Cl)c(C(=O)c3ccc(Cl)cc3)c(Cl)c2)c1N?
Potency [1]: inactive; Potency [2]: inactive

With C/C=C/CC(C)C(O)C1C(=O)NC(CC)C(=O)N(C)CC(=O)N(C)C(CC(C)C)C(=O)NC(C(C)C)C(=O)N(C)C(CC(C)C)C(=O)NC(C)C(=O)NC(C)C(=O)N(C)C(CC(C)C)C(=O)N(C)C(CC(C)C)C(=O)N(C)C(C(C)C)C(=O)N1C (configuration not stated) as the compound, how does the Potency [2] read?
Its Potency is “inactive”.

What about the outcome [6] of the same compound?
The outcome was “inactive”.

For COc1ccc(Cn2ccc3ccc(C(=O)NO)cc32)cc1, which Potency [2] is on record?
The Potency was “inactive”.

And the Potency [3]?
The Potency was “inactive”.

With Oc1ccc2c3c1O[C@H]1c4oc5ccccc5c4C[C@@]4(O)C(C2)N(CC2CC2)CC[C@]314 as the compound, how does the Potency [7] read?
Its Potency is “inactive”.

With OC[C@H]1O[C@@H](n2cnc3cc(Cl)c(Cl)cc32)[C@H](O)[C@H]1O as the compound, how does the Potency [7] read?
The Potency was “inactive”.

Which results are given for COc1ccc(-c2coc3cc(O)cc(O)c3c2=O)cc1?
Potency [2]: inactive; Potency [3]: inactive

What does the source list for CC(C)OC(=O)Nc1ccccc1?
Potency [8]: inactive; Potency [9]: inactive; outcome [10]: inactive; Potency [11]: inactive; outcome [12]: inactive; Potency [13]: inactive; max response [14]: -15.4%; outcome [15]: inactive; Potency [16]: inactive; max response [17]: -6.41%; max response [18]: -6.43% (inactive); Potency [19]: inactive; activation [20]: -1.81% (inactive); activation [21]: 0.27% (inactive); activation [22]: 12.4% (inactive); max response [23]: -0.246% (inactive); max response [24]: -3.27% (inactive); max response [25]: -1.53% (inactive); outcome [26]: inactive; Potency (Furin (Homo sapiens)): inactive; Potency [27]: inactive; Potency [28]: inactive; Potency [29]: inactive; max response [30]: 10.9% (inactive)

For Oc1ccc2c3c1O[C@H]1c4c(c5ccccc5n4Cc4ccccc4)C[C@@]4(O)C(C2)N(CC2CC2)CC[C@]314, which Potency [7] is on record?
Its Potency is “inactive”.
